An excerpt weighted towards active compounds, which were near 5.2% of everything screened.
NadD block: inhibitors of S. aureus NadD, primary screen, biochemical, colorimetric, uHTS; 360,000 compounds, 0.78% hits; purified NadD enzyme, colorimetric absorbance read-out; inhibition, % at 20 µM; Nicotinate-nucleotide adenylyltransferase NadD (Staphylococcus aureus N315); in the data active means inhibition above about 26%
SKN-1 inh: suppressors of acrylamide-induced Pgst-4::GFP reporter in worms, primary screen, SKN-1 inhibitor project, whole organism, uHTS, GFP/RFP fluorescence ratio, strain VP596 | inhibition, % at 21.8 µM | AID 624304, 2012 | C. elegans VP596 Pgst-4::GFP/RFP ratio, 24 h | 360,000 compounds, 0.49% hits;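 active means interference check ratio from 0.5 to 1.5 plus GFP to RFP signal ratio inhibition reaching or exceeding a fixed threshold, cut at about 30% in these data, passing the limit was not always enough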
SMARCA2 activ: SMARCA2 (BRM) function activators, primary screen, cell-based, luminescence, high throughput; MG213 cells, MMTV-luciferase reporter, dexamethasone, overnight; activation, % at 9.1 µM; 370,000 compounds, 1% hits; in the data active means activation above about 7.8%
esBAF inh: Bmi1 luciferase reporter increase in mESCs, primary screen, esBAF inhibitor project, mouse ES cells, Bmi1 luciferase knock-in, single point. 24 h; 100% = twice the neutral-well signal. reporter increase, % at 12.5 µM. 350,000 compounds, 2% hits. AID 602393, 2012; in the data active means activation above about 40%;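 further: a rise in the Bmi1 reporter signal indicates esBAF inhibition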
NR3A LBD binder: binders of NR3A ligand-binding domain, primary screen, biophysical, differential scanning fluorimetry, uHTS. NR3A LBD differential scanning fluorimetry, Tm shift; 0% = protein alone, 100% = glycine-bound protein. Tm shift relative to glycine control, % at 25 µM. 340,000 compounds, 2.5% hits. AID 1259313, 2017;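 active means melting temperature shift of at least 10% of the positive control shift, at one fixed dose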
Vif imaging: HIV Vif self-association inhibitors, primary screen, imaging, HEK293T, single point; HEK293T cells, Vif self-association by quenched fluorescence, 24 h; inhibition, % at 7.49 µM; 340,000 compounds, 0.35% hits; AID 602346, 2012; in the data active means inhibition above about 50%, passing the limit was not always enough
Large screens that a line does not name were inactive.

CO[C@@H]1CN(C)C(=O)c2cc(NC(=O)c3cnccn3)ccc2OC[C@H](C)N(C(=O)C2CC2)C[C@H]1C	none (no result: NadD block, SKN-1 inh, SMARCA2 activ, NR3A LBD binder, Vif imaging)
Oc1ccc(C[C@H]2CN([C@@H](Cc3ccccc3)CN3CCC[C@@H]3CN3C(=S)NC[C@@H]3Cc3ccccc3)C(=S)N2CC2CCCCC2)cc1	none (no result: NR3A LBD binder)
O=C(Cn1c(=O)oc2cc(S(=O)(=O)N3CCCC3)ccc21)N1CCc2ccccc2C1	none
NC(=O)C1CCN(C(=O)CSc2nc3ccccc3[nH]2)CC1	none
CC(=O)NC(Cc1ccccc1F)C(=O)NC1CCN(C(=O)c2cnccn2)CC1 (centres undefined)	Vif imaging 54.7
COc1ccc(S(=O)(=O)Nc2ccc3c(c2)C(=O)N(C)C[C@H](OC)[C@H](C)CN[C@H](C)CO3)cc1	none (no result: NadD block, SKN-1 inh, SMARCA2 activ, NR3A LBD binder, Vif imaging)
OCC1CCCN(C(=S)Nc2ccc(Nc3ccccc3)cc2)C1 (centres undefined)	esBAF inh 47
COCC(=O)N1CC[C@@H]2[C@H]1c1cc(-c3cccc(OC)c3)ccc1N(C)[C@H]2CO	none (no result: NadD block, SKN-1 inh, SMARCA2 activ, NR3A LBD binder, Vif imaging)
CC(C)NC(=O)C(c1ccc(F)cc1)N(C(=O)CCC(=O)Nc1ccccn1)c1cccc(F)c1 (centres undefined)	Vif imaging 74.3
COCc1cn(CC[C@@H]2CC[C@H](NC(=O)Cc3cccnc3)[C@@H](CO)O2)nn1	none (no result: NadD block, SKN-1 inh, SMARCA2 activ, NR3A LBD binder, Vif imaging)
OC(CNCC(c1ccc(Cl)cc1Cl)c1c[nH]c2ccccc12)c1ccccc1 (centres undefined)	NR3A LBD binder 24
COC(=O)c1cccc(-c2ccc(/C=N/N3C(=O)C4C5C=CC(C6CC56)C4C3=O)o2)c1 (centres undefined)	none (no result: esBAF inh)
CC(C)(C)C(=O)Nc1cc2nn(-c3ccccc3)nc2cc1Cl	SKN-1 inh 42
COc1cc2sc3ccc(C#Cc4ccc(N)cc4)cc3c(=O)c2cc1OC	SKN-1 inh 40
COc1ccc(-c2cn3c(C)c(C(=O)Nc4cccc(NC(C)=O)c4)sc3n2)cc1	NR3A LBD binder 13
C[C@H](O)C#Cc1ccc2c(c1)O[C@H](CN(C)C(=O)CN(C)C)[C@@H](C)CN([C@@H](C)CO)S2(=O)=O	none (no result: NadD block, SKN-1 inh, SMARCA2 activ, NR3A LBD binder, Vif imaging)
O=C(Nc1cc2c(cc1C(=O)O)OCCCO2)c1ccc(C(F)(F)F)cc1	esBAF inh 55
C[C@@H]1CN([C@@H](C)CO)C(=O)c2cccc(NC(=O)Nc3ccc(F)cc3)c2O[C@H]1CN(C)S(=O)(=O)c1cn(C)cn1	none (no result: NadD block, SKN-1 inh, SMARCA2 activ, NR3A LBD binder, Vif imaging)
CO[C@H]1CN(C)C(=O)c2cc(NC(C)=O)ccc2OC[C@H](C)N(C(=O)c2ccncc2)C[C@H]1C	none (no result: NadD block, SKN-1 inh, SMARCA2 activ, NR3A LBD binder, Vif imaging)
O=C(CNC(=O)c1ccc(Cl)cc1)c1ccc(Cl)cc1	none
COc1cc(/C=N/NC(=O)c2cccc(NC(=O)c3ccccc3)c2)ccc1O	none
O=[N+]([O-])c1ccc(Cl)c2c1C1C=CCC1C(c1ccccn1)N2 (centres undefined)	NadD block 40.7 (no result: esBAF inh)
C/C(=N/NS(=O)(=O)c1ccc(C)cc1)c1cccc(NC(=O)c2cccc(Cl)c2)c1	NR3A LBD binder 14.4
CC(=O)N1CCCCN2[C@H](CO)[C@H](c3ccc(-c4ccncc4)cc3)[C@@H]2C1	none (no result: NadD block, SKN-1 inh, SMARCA2 activ, NR3A LBD binder, Vif imaging)
COc1ccc(/C=N/NC(=O)CN2CCCC2)cc1	none
C/C(=C\C(=O)c1ccccc1)NCc1ccc(F)cc1	SKN-1 inh 33
Cc1ccc(NC(=O)CSCC(=O)Nc2ccccc2C(=O)N2CCCCC2)cc1	SKN-1 inh 46 (no result: esBAF inh)
COc1c(CC=C(C)C)cc(C2CC(=O)c3c(O)cc(O)cc3O2)cc1CC=C(C)C (centres undefined)	NR3A LBD binder 30
Clc1ccc(OCCCCCN2CCOCC2)cc1	SKN-1 inh 39
CCc1nnc(NC(=O)/C=C/c2cccs2)s1	esBAF inh 58
Cc1ccc(S(=O)(=O)Nc2cccc3c2O[C@@H](CN(C)C(=O)Nc2c(C)noc2C)[C@@H](C)CN([C@H](C)CO)C3=O)cc1	none (no result: NadD block, SKN-1 inh, SMARCA2 activ, NR3A LBD binder, Vif imaging)
COc1ccc(NC(=O)N2C[C@@H]3[C@H](c4ccccc42)[C@H](CO)N3C(=O)C2CCCC2)cc1	none (no result: NadD block, SKN-1 inh, SMARCA2 activ, NR3A LBD binder, Vif imaging)
CO[C@@H](CN(C)Cc1cc(F)ccc1F)[C@H](C)CN([C@@H](C)CO)S(=O)(=O)c1ccc(Cl)cc1	none (no result: NadD block, SKN-1 inh, SMARCA2 activ, NR3A LBD binder, Vif imaging)
Cc1[nH]c2ccccc2c1C(=O)CSc1nccc(=O)[nH]1	none (no result: esBAF inh)
O=C(CSc1nc2nc(-c3cccs3)cc(C(F)(F)F)c2c(=O)[nH]1)Nc1c(F)c(F)c(F)c(F)c1F	NR3A LBD binder 22

Screens from PubChem.
